Experimental data as given in PubChem BioAssay (NCI).
This is part of a sample that, as a whole, favours compounds with a hit. Of some 79,000 tested, about 15% had one in any assay. Values without a mark were called inactive. The source made the active and inactive calls. No stated cut-off is given here; in the data, active means growth inhibition above about 70%; inactive means the rest.

Key:
[1] = NCI Yeast Anticancer Drug Screen. Data for the rad50 strain (AID 155);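 further: 0% = growth of vehicle-only cultures of the same strain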; conditions: S. cerevisiae rad50 strain growth inhibition; at 50.0 µM; hits give high values
In short: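 Inhibition values express reduced yeast growth in compound-treated cultures relative to vehicle-treated controls.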

[2] = NCI Yeast Anticancer Drug Screen. Data for the mec2-1 strain (AID 157); conditions: S. cerevisiae mec2-1 strain, at 50.0 µM, hits give high values
In short: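 Strain: mec2-1 (DNA repair/cell cycle alteration). Compound exposure, then growth measured; inhibition expressed relative to vehicle.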

[3] = NCI Yeast Anticancer Drug Screen. Data for the sgs1 mgt1 strain (AID 161);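 further: 0% = growth of cultures given vehicle only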; conditions: S. cerevisiae sgs1 mgt1 strain, at 50.0 µM, hits give high values
In short: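 Inhibition of yeast growth, normalised to vehicle-treated controls, is reported for a strain bearing genetic alterations in DNA damage repair.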

[4] = NCI Yeast Anticancer Drug Screen. Data for the cln2 rad14 strain (AID 165);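 further: 0% = growth equal to vehicle treated cultures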; conditions: S. cerevisiae cln2 rad14 strain, at 50.0 µM, hits give high values
In short: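 Compounds are applied to the cln2 rad14 yeast strain, and growth is then compared with that of vehicle-treated cultures to give inhibition.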

[5] = NCI Yeast Anticancer Drug Screen. Data for the bub3 strain (AID 167); conditions: S. cerevisiae bub3 mutant strain, at 50.0 µM, hits give high values
In short: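 Steps: expose the mutant yeast strain to compound; grow alongside vehicle-treated cultures; measure growth; express inhibition against the vehicle cultures.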

[6] = NCI Yeast Anticancer Drug Screen. Data for the mlh1 rad18 strain (AID 175); conditions: S. cerevisiae mlh1 rad18 strain growth inhibition; at 50.0 µM; hits give high values
In short: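 Read-out is yeast growth inhibition, calculated against vehicle-only controls. The compound was applied to a strain engineered with DNA damage repair alterations.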

## C[n+]1ccc(/C=C/c2ccnc3c(O)cccc23)cc1
[1]
  growth inhibition: 17.5%
[2]
  growth inhibition: 11.7%
[3]
  growth inhibition: -13.4%
[4]
  growth inhibition: -7.3%
[5]
  growth inhibition: -7.4%
[6]
  growth inhibition: 18%

## O=C1CN(c2ccccc2)Cc2nc(Cl)ccc2N1
[1]
  growth inhibition: 39.9%
[2]
  growth inhibition: 7.45%
[3]
  growth inhibition: 24.4%
[4]
  growth inhibition: 17.4%
[5]
  growth inhibition: 3.55%
[6]
  growth inhibition: 72.5% (active)

## O=c1[nH]c(=O)n(C2CC(O)C(CO)O2)cc1C#Cc1ccc(F)cc1 (stereo unspecified)
[1]
  growth inhibition: -3.45%
[2]
  growth inhibition: 19.2%
[3]
  growth inhibition: -15.2%
[4]
  growth inhibition: -5.6%
[5]
  growth inhibition: 3.85%
[6]
  growth inhibition: -8.95%

## Nc1ccc(S(=O)(=O)O)cc1Cl
[1]
  growth inhibition: -12.5%
[2]
  growth inhibition: -12%
[3]
  growth inhibition: -5.25%
[4]
  growth inhibition: -9.9%
[5]
  growth inhibition: -10.4%
[6]
  growth inhibition: -3.5%

## O=C(O)CCCCC(=O)c1cc(O)ccc1O
[1]
  growth inhibition: 15.3%
[2]
  growth inhibition: 10.1%
[3]
  growth inhibition: 2.55%
[4]
  growth inhibition: -53.3%
[5]
  growth inhibition: -15.3%
[6]
  growth inhibition: -3.45%

## C=CCN1CC2CON(C(=O)C(OC)(c3ccccc3)C(F)(F)F)C2C1C(C)C (stereo unspecified)
[1]
  growth inhibition: 2.05%
[2]
  growth inhibition: -17.7%
[3]
  growth inhibition: 9.15%
[4]
  growth inhibition: 18.2%
[5]
  growth inhibition: 24.2%
[6]
  growth inhibition: -5.85%

## CCc1ccccc1NC(=O)COc1ccc(Cl)cc1
[1]
  growth inhibition: 5.7%
[2]
  growth inhibition: 29.2%
[3]
  growth inhibition: 18.8%
[4]
  growth inhibition: 0.45%
[5]
  growth inhibition: 34.2%
[6]
  growth inhibition: 1.1%

## C/C=N/Nc1ccccc1
[1]
  growth inhibition: 24.8%
[2]
  growth inhibition: -1.4%
[3]
  growth inhibition: 18.2%
[4]
  growth inhibition: 32.9%
[5]
  growth inhibition: 31.9%
[6]
  growth inhibition: 30%

## C[N+]1(C)CC=C(N2CCOCC2)CC1
[1]
  growth inhibition: -27.6%
[2]
  growth inhibition: -25.1%
[3]
  growth inhibition: -18.8%
[4]
  growth inhibition: -30%
[5]
  growth inhibition: -12.9%
[6]
  growth inhibition: -14.4%

## CCCCCn1c(=O)c2c(=O)[nH][nH]c2c2ccccc21
[1]
  growth inhibition: -16.3%
[2]
  growth inhibition: -7.9%
[3]
  growth inhibition: -9.55%
[4]
  growth inhibition: -69.6%
[5]
  growth inhibition: -1.3%
[6]
  growth inhibition: -22.5%

## O=C(c1ccccc1)c1cc(Br)c2cccc3c2c1CC3
[1]
  growth inhibition: 11.6%
[2]
  growth inhibition: -7.6%
[3]
  growth inhibition: -1.5%
[4]
  growth inhibition: 14.3%
[5]
  growth inhibition: 20.4%
[6]
  growth inhibition: -3%

## O=[N+]([O-])c1ccc(OCc2ccc(CBr)cc2)c(Cl)c1
[1]
  growth inhibition: 4.1%
[2]
  growth inhibition: 29.6%
[3]
  growth inhibition: 15.4%
[4]
  growth inhibition: -13.7%
[5]
  growth inhibition: 16%
[6]
  growth inhibition: 22.5%

## CN(CN(C)/N=C/c1cccc([N+](=O)[O-])c1)/N=C\c1cccc([N+](=O)[O-])c1
[1]
  growth inhibition: -0.05%
[2]
  growth inhibition: -11.6%
[3]
  growth inhibition: -2.9%
[4]
  growth inhibition: -40.9%
[5]
  growth inhibition: 4.95%
[6]
  growth inhibition: -14.3%

## C1=CCC(C(Cc2ccccc2)N2CCCCC2)CC1 (stereo unspecified)
[1]
  growth inhibition: 15.8%
[2]
  growth inhibition: 1%
[3]
  growth inhibition: 23.9%
[4]
  growth inhibition: -27.4%
[5]
  growth inhibition: 11.2%
[6]
  growth inhibition: 24.1%

## CCn1c2ccccc2c2c(-c3ccccc3)cc3c(c21)C(=O)N(c1ccccc1)C3=O
[1]
  growth inhibition: -0.3%
[2]
  growth inhibition: -8.95%
[3]
  growth inhibition: 3.45%
[4]
  growth inhibition: -54%
[5]
  growth inhibition: -7.9%
[6]
  growth inhibition: -9.9%

## Cc1cc(=O)n(C)c2ccc(N)cc12
[1]
  growth inhibition: -3.85%
[2]
  growth inhibition: 3.75%
[3]
  growth inhibition: -4%
[4]
  growth inhibition: -14.8%
[5]
  growth inhibition: 10.5%
[6]
  growth inhibition: 1.85%

## COc1ccc(CCNC(=O)CCC2CCN(CCc3ccc(OC)c(OC)c3)CC2)cc1OC
[1]
  growth inhibition: 16.2%
[2]
  growth inhibition: -2.05%
[3]
  growth inhibition: 1.65%
[4]
  growth inhibition: 22.4%
[5]
  growth inhibition: -1.5%
[6]
  growth inhibition: 3.6%

## COc1ccc(/C=N/N2CN(C(C)C(=O)O)B(NC34CC5CC(CC(C5)C3)C4)N=C2N)cc1OC (stereo unspecified)
[1]
  growth inhibition: -16.6%
[2]
  growth inhibition: -14.2%
[3]
  growth inhibition: 10.3%
[4]
  growth inhibition: -25.2%
[5]
  growth inhibition: 1.3%
[6]
  growth inhibition: -6.4%

## CN(C)C1CS(=O)(=O)C1c1ccccc1 (stereo unspecified)
[1]
  growth inhibition: 19.6%
[2]
  growth inhibition: 9%
[3]
  growth inhibition: 7.1%
[4]
  growth inhibition: -19.5%
[5]
  growth inhibition: 8.3%
[6]
  growth inhibition: 1.45%

## O=C1CCC(C2(O)c3ccccc3-c3ccccc32)C(=O)N1 (stereo unspecified)
[1]
  growth inhibition: -20.7%
[2]
  growth inhibition: -16.1%
[3]
  growth inhibition: -22.3%
[4]
  growth inhibition: 22.4%
[5]
  growth inhibition: 4.65%
[6]
  growth inhibition: 1.4%

## COC(=O)C1CCC(=O)N1Cc1csc(-c2ccccc2)n1 (stereo unspecified)
[1]
  growth inhibition: -12.1%
[2]
  growth inhibition: -6.95%
[3]
  growth inhibition: -6.8%
[4]
  growth inhibition: -24.7%
[5]
  growth inhibition: -14.8%
[6]
  growth inhibition: -11.8%

## CC1(C)C2CC3C(CCC4C(=O)OC(=O)C43)C1C2 (stereo unspecified)
[1]
  growth inhibition: -1.2%
[2]
  growth inhibition: 10.2%
[3]
  growth inhibition: -3.8%
[4]
  growth inhibition: -5.3%
[5]
  growth inhibition: -4.3%
[6]
  growth inhibition: -2.35%

## Cc1cc(Cl)c(Cl)cc1NC(=O)c1c(Br)c(Br)c(Br)c(Br)c1C(=O)O
[1]
  growth inhibition: 0.7%
[2]
  growth inhibition: 11.4%
[3]
  growth inhibition: 8%
[4]
  growth inhibition: -16.1%
[5]
  growth inhibition: -3.2%
[6]
  growth inhibition: 28.4%

## CC(=O)Nc1ccc2nc(N)sc2c1
[1]
  growth inhibition: 13%
[2]
  growth inhibition: 5.55%
[3]
  growth inhibition: -16.1%
[4]
  growth inhibition: -3.65%
[5]
  growth inhibition: 3.8%
[6]
  growth inhibition: 6.6%

## Cc1n[nH]c(=S)n1N
[1]
  growth inhibition: -9.4%
[2]
  growth inhibition: -1.9%
[3]
  growth inhibition: -24.4%
[4]
  growth inhibition: -25.9%
[5]
  growth inhibition: -14.5%
[6]
  growth inhibition: -3.5%

## CCCCCC(=O)OCC[N+](C)(C)C
[1]
  growth inhibition: -29.8%
[2]
  growth inhibition: -29.9%
[3]
  growth inhibition: -6.95%
[4]
  growth inhibition: 4.85%
[5]
  growth inhibition: -25.2%
[6]
  growth inhibition: -13.2%

## CCCCOC(=O)C(C)OC(=O)COc1ccc(Cl)cc1C (stereo unspecified)
[1]
  growth inhibition: 5.05%
[2]
  growth inhibition: -13.7%
[3]
  growth inhibition: 15.4%
[4]
  growth inhibition: -40.7%
[5]
  growth inhibition: 2.25%
[6]
  growth inhibition: -1.05%

## COC(=O)/C(=N\NC(N)=O)C(C#N)c1ccccc1 (stereo unspecified)
[1]
  growth inhibition: -12.5%
[2]
  growth inhibition: -1.85%
[3]
  growth inhibition: -5.75%
[4]
  growth inhibition: -29.9%
[5]
  growth inhibition: 6.7%
[6]
  growth inhibition: -4.8%

## CC(C)CNC(=O)c1ccccc1
[1]
  growth inhibition: 0.45%
[2]
  growth inhibition: 5.1%
[3]
  growth inhibition: -1.6%
[4]
  growth inhibition: -3.2%
[5]
  growth inhibition: 0.5%
[6]
  growth inhibition: -4.65%

## COC12C=CC(CC1)C(C)(C)C2=O (stereo unspecified)
[1]
  growth inhibition: 8.85%
[2]
  growth inhibition: -4.7%
[3]
  growth inhibition: -3.9%
[4]
  growth inhibition: 3.2%
[5]
  growth inhibition: -3.05%
[6]
  growth inhibition: -0.55%

## O=C1CC2CC1C1C(=O)OC(=O)C21 (stereo unspecified)
[1]
  growth inhibition: -6.8%
[2]
  growth inhibition: 5.95%
[3]
  growth inhibition: -6.7%
[4]
  growth inhibition: -1.6%
[5]
  growth inhibition: -6.9%
[6]
  growth inhibition: -8.6%

## CCCCCCCCCC(=O)OCCCC(CCCOC(=O)CCCCCCCCC)OC(=O)CCCCCCCCC
[1]
  growth inhibition: -19.9%
[2]
  growth inhibition: -6.85%
[3]
  growth inhibition: -6.25%
[4]
  growth inhibition: -23.9%
[5]
  growth inhibition: -16.4%
[6]
  growth inhibition: -26.6%

## CC1C(=O)C(O)CC2C1(C)CCC1C2(C)CCC2(C)C3CC(C)(C)CCC3(C)CCC12C (stereo unspecified)
[1]
  growth inhibition: -7.2%
[2]
  growth inhibition: -2.6%
[3]
  growth inhibition: -6.45%
[4]
  growth inhibition: 1.2%
[5]
  growth inhibition: 5.45%
[6]
  growth inhibition: -4.7%

## CN(C)c1nc2ccccn2c1C(=O)c1ccccc1
[1]
  growth inhibition: 4.85%
[2]
  growth inhibition: -0.1%
[3]
  growth inhibition: -12.8%
[4]
  growth inhibition: -19.4%
[5]
  growth inhibition: -0.6%
[6]
  growth inhibition: -5.5%

## COC1NC(=O)Oc2ccccc21 (stereo unspecified)
[1]
  growth inhibition: -6.25%
[2]
  growth inhibition: 29.5%
[3]
  growth inhibition: -8.95%
[4]
  growth inhibition: -3.3%
[5]
  growth inhibition: -12.5%
[6]
  growth inhibition: -19.4%

## O=C(c1ccccc1)C1N=NN(Cc2ccccc2[N+](=O)[O-])C1C(=O)c1ccccc1 (stereo unspecified)
[1]
  growth inhibition: -6.75%
[2]
  growth inhibition: -30.9%
[3]
  growth inhibition: -25.1%
[4]
  growth inhibition: -57.5%
[5]
  growth inhibition: -1.45%
[6]
  growth inhibition: -0.65%
